# Assay results: PubChem BioAssay (EPA / NIEHS)
# Inconclusive results are not listed. Calls of active or inactive are those of the source. How the source made its calls, unless noted: active means hit-call score of the fitted dose curve at least 0.9, where 1 is the maximum; inconclusive means response in the unintended direction; inactive means score below 0.9.
# Key:
# [1] = target: PGR (gene 5241) (UniProt P06401); assay: TOX21_PR_LUC_Followup_Agonist: Tox21 HEK293 Progesterone Receptor (PR) Agonism Luciferase Follow-Up Assay (AID 2283937; active means hit-call score of the fitted dose curve at least 0.9, where 1 is the maximum; inactive means score below 0.9)
# Chain of PGR (gene 5241) (P06401 whole entry, looked up): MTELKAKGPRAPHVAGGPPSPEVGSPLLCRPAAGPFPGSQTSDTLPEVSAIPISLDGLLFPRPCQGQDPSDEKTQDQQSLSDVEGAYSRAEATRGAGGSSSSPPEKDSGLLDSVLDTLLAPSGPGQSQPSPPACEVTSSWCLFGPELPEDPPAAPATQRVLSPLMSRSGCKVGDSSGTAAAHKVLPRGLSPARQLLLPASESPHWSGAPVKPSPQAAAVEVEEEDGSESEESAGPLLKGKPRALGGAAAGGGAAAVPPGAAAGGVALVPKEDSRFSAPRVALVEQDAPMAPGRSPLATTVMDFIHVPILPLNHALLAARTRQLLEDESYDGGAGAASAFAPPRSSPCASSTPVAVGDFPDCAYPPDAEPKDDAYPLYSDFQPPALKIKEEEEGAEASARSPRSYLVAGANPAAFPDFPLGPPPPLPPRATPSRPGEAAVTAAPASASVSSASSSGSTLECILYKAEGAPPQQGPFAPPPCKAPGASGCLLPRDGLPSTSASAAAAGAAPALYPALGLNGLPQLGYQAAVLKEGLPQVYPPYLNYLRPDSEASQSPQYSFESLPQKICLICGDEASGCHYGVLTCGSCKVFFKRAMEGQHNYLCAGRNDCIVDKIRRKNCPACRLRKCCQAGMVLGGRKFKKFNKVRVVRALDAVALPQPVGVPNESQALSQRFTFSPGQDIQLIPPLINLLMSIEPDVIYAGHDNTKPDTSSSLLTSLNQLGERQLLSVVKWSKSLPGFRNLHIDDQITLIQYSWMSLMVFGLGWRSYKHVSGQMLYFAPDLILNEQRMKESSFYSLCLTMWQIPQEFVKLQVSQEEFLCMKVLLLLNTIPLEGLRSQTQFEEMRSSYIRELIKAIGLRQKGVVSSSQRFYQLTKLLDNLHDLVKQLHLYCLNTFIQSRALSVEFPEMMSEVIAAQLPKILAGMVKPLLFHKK
# Method in brief: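 Agonism scored as luciferase induction over DMSO, read by ONE-Glo after 30 min at RT. Compounds were incubated 16 h at 37C on HEK293-PR-A-luc cells (3,000/well, pre-plated 5 h) previously grown 5 days in charcoal-stripped serum.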
# [2] = target: PGR (gene 5241) (UniProt P06401); assay: TOX21_PR_LUC_Followup_Antagonist: Tox21 HEK293 Progesterone Receptor (PR) Antagonism Luciferase Follow-Up Assay (AID 2283938);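 further: curve fitted upward as signal gain over DMSO baseline despite antagonist label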
# Method in brief: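 HEK293-PR-A-luc cells, 3,000/well, preincubated 5 h at 37C before compound addition in DMSO; 16 h compound exposure at 37C. ONE-Glo luciferase luminescence read after 30 min at room temperature, fitted relative to DMSO baseline.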
# [3] = TOX21_PR_LUC_Followup_Antagonist_viability: Viability Assessment in the Tox21 HEK293 Progesterone Receptor (PR) Antagonism Luciferase Follow-Up Assay (AID 2283940)
# Method in brief: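 Viability counter-readout: cellular ATP measured by luciferase luminescence after 16 h compound exposure at 37C of HEK293-PR-A-luc cells, which had been cultured in charcoal-stripped serum and seeded 5 h beforehand.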
# [4] = TOX21_PR_LUC_Followup_Agonist_viability: Viability Assessment in the Tox21 HEK293 Progesterone Receptor (PR) Agonism Luciferase Follow-Up Assay (AID 2283941);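 further: loss of signal means cytotoxicity so actives lower viability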
# Method in brief: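 Cytotoxicity counter-readout in the PR-A luciferase reporter line HEK293, with 16 h compound exposure at 37C after cells were cultured in charcoal-stripped serum. Cellular ATP quantified by CellTiter-Glo luminescence.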
# [5] = target: T1, Thyroid hormone receptor alpha (Rattus norvegicus) + Thyroid hormone receptor beta (Rattus norvegicus) (UniProt P18113+P63059); assay: TOX21_TR_LUC_GH3_Agonist_Followup: Tox21 GH3 Thyroid Hormone Receptor Agonism Luciferase Follow-Up Assay (AID 2283939)
# T1 sequence (P63059 whole entry, looked up): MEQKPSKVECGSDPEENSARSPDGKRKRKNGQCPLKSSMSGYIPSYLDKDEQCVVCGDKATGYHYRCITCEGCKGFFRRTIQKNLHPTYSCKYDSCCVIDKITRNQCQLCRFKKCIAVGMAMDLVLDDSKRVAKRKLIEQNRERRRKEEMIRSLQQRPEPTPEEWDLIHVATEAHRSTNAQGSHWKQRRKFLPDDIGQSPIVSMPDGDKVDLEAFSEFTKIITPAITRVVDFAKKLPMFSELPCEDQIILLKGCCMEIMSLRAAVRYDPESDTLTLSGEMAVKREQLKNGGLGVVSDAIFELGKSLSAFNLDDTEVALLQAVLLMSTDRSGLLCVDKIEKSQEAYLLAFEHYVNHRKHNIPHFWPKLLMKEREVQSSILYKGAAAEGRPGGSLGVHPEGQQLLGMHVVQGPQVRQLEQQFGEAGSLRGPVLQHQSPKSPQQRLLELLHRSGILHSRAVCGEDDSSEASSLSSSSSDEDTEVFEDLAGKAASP
# T1 sequence (P18113 whole entry, looked up): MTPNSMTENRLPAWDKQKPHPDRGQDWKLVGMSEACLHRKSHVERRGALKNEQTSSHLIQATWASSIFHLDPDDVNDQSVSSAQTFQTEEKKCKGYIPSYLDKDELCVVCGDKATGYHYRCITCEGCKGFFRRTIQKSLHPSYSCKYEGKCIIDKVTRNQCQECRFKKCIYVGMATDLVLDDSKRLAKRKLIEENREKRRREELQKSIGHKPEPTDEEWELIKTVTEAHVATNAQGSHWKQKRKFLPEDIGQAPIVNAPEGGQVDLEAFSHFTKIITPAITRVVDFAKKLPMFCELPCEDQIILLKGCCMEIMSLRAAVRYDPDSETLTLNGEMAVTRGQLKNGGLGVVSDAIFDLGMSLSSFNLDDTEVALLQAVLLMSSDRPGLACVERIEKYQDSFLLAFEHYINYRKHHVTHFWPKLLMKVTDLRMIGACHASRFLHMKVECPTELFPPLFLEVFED
# Method in brief: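 Agonist-mode confirmatory run: 15 concentrations (5 nM to 92 uM final) on GH3 rat pituitary cells, 24 h at 37C/5% CO2, T3 as positive control. Luminescence read with ONE-Glo after 30 min.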
# [6] = target: THRA (gene 7067) (UniProt P10827); assay: TOX21_TRA_COA_Agonist_Followup_ratio: Tox21 Thyroid Hormone Receptor alpha Agonism through Coactivator Recruitment Follow-Up Assay, Ratio (AID 2283948; active means hit-call score of the fitted dose curve at least 0.9, where 1 is the maximum; inactive means score below 0.9)
# Chain of THRA (gene 7067) (P10827 whole entry, looked up, the tested form may be a part): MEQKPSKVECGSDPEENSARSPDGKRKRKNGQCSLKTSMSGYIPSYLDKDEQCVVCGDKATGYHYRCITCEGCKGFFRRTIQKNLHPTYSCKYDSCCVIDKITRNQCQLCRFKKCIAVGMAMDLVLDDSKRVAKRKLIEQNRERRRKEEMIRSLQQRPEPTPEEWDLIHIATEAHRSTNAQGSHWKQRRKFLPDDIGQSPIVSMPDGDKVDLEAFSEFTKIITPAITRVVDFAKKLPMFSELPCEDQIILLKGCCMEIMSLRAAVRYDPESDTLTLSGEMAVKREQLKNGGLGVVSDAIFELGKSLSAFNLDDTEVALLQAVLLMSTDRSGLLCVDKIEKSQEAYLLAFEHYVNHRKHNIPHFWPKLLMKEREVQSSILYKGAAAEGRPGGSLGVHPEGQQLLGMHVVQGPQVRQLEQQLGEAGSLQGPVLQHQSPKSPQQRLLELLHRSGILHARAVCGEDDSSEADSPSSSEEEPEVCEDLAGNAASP
# Method in brief: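 Cell-free TR-FRET: GST-tagged TRα LBD (2.5 nM) with 0.10% BSA and compound, then fluorescein-SRC-2 peptide (200 nM) and Tb-anti-GST antibody (2 nM). Readout 520:495 nm ratio (ex 340 nm), normalized to DMSO (0%) and T3 (100%).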
# [7] = target: T1, Thyroid hormone receptor alpha (Rattus norvegicus) + Thyroid hormone receptor beta (Rattus norvegicus); assay: TOX21_TR_LUC_GH3_Antagonist_Followup: Tox21 GH3 Thyroid Hormone Receptor Antagonism Luciferase Follow-Up Assay (AID 2283942)
# Method in brief: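 Loss of T3-driven (1.0 nM final) reporter activity in GH3 cells was read by ONE-Glo luminescence after 24 h incubation at 37C; 15-point compound series spanned 92 uM to 5nM final, 1,500 cells/well.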
# [8] = TOX21_TRB_BLA_Antagonist_Followup_viability: Viability Assessment in the Tox21 Thyroid Hormone Receptor beta Antagonism Beta-lactamase (BLA) Follow-Up Assay (AID 2283961)
# Method in brief: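 HEK293T cells with GAL4-human TRβ LBD and UAS-bla reporter, 3,000 cells/well in 2% charcoal-stripped FBS medium; 11-point concentrations in triplicate, 18 h at 37C. Viability from ATP by CellTiter-Glo luminescence, 30 min RT, same plates.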
# [9] = target: THRA (gene 7067) (UniProt P10827); assay: TOX21_TRA_COA_Antagonist_Followup_ratio: Tox21 Thyroid Hormone Receptor alpha Antagonism through Coactivator Recruitment Follow-Up Assay, Ratio (AID 2283953)
# Method in brief: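 GST-TRα LBD 2.5 nM, BSA 0.10%, + cpd; then FITC-SRC-2 peptide 200 nM + Tb-anti-GST Ab 2 nM. TR-FRET ratio 520/495 nm. Norm: DMSO = 0%, T3 = 100%.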
# [10] = target: THRB (gene 7068) (UniProt P10828); assay: TOX21_TRB_BLA_Antagonist_Followup_ratio: Tox21 Thyroid Hormone Receptor beta Antagonism Beta-lactamase (BLA) Follow-Up Assay, Ratio (AID 2283958)
# Chain of THRB (gene 7068) (P10828 whole entry, looked up, the tested form may be a part): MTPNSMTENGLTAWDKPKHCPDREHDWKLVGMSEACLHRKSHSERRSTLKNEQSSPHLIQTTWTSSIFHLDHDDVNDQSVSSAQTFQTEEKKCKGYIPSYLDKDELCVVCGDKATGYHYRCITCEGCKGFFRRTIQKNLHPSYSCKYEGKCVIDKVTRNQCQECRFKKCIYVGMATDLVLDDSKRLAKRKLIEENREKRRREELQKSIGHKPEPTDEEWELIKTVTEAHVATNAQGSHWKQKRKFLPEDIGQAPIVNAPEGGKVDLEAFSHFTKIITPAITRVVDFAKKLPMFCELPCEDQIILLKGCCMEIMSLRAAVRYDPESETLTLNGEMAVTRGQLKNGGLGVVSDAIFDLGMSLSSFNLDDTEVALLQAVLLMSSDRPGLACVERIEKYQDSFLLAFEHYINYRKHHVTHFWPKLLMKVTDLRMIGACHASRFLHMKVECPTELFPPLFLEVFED
# Text: The GeneBLAzer TRb-UAS-bla HEK293T assay kit for human TRb (ThermoFisherScientific Catalog No. K1684) was used as a secondary assay for specificity (TRb-bla).This assay contained the ligand-binding domain (LBD) of the human TRb fused to the DNA-binding domain of GAL4 stably integrated in the GeneBLAzer UAS-bla HEK293Tcell line. The reporter gene, b-lactamase, is under the transcriptional control of a UAS that binds the GAL4 DNA-binding domain. A cell viability assay was run in parallel for these cells as well using the CellTiter-Glo viability assay kit.TOX21_TRB_BLA_Antagonist_Followup_ratio is an assay readout measuring reporter gene via receptor activity and designed using inducible reporter (beta lactamase induction) detected with GAL4 b-lactamase reporter gene. The signal is derived from the ratio of cleaved (ch2) to uncleaved (ch1) reporter gene substrate used as the measure of target activity.Data from the assay component TOX21_TRB_BLA_Antagonist_Followup_ratio was analyzed into 1 assay endpoint. This assay endpoint, TOX21_TRB_BLA_Antagonist_Followup_ratio, was analyzed in the positive analysis fitting direction relative to DMSO as the negative control and baseline of activity. Using a type of inducible reporter, loss-of-signal activity can be used to understand changes in the reporter gene as they relate to the gene THRB. […]
smiles,measurement,setting,value
O=C(c1ccc(O)cc1O)c1ccc(O)cc1O,outcome,[1],inactive
same,AC50,[2],68.3 µM (active)
same,outcome,[3],inactive
same,outcome,[4],inactive
CCNc1nc(N)nc(Cl)n1,outcome,[5],inactive
same,outcome,[6],inactive
CCCN(CCC)C(=O)SCC,outcome,[5],inactive
same,outcome,[6],inactive
CC(C)(c1ccc(O)cc1)c1ccc(O)cc1,outcome,[1],inactive
same,AC50,[2],33.3 µM (active)
same,outcome,[3],inactive
C[C@]12CC[C@@H]3c4ccc(O)cc4C[C@@H](CCCCCCCCCS(=O)CCCC(F)(F)C(F)(F)F)[C@H]3[C@@H]1CC[C@@H]2O (stereo partly specified),outcome,[1],inactive
same,AC50,[2],5.78 µM (active)
same,outcome,[3],inactive
same,outcome,[4],inactive
same,outcome,[7],inactive
same,outcome,[8],inactive
COC(=O)c1ccc(I)cc1S(=O)(=O)NC(=O)Nc1nc(C)nc(OC)n1,outcome,[5],inactive
same,outcome,[6],inactive
CC(=O)[C@H]1CC[C@H]2[C@@H]3CCC4=CC(=O)CC[C@]4(C)[C@H]3CC[C@]12C,outcome,[7],inactive
same,outcome,[9],inactive
same,outcome,[10],inactive
same,outcome,[8],inactive
CC(C)CCCCCCc1ccc(O)cc1,outcome,[2],inactive
same,outcome,[3],inactive
same,outcome,[4],inactive
C[C@]12C[C@H](O)[C@H]3[C@@H](CCC4=CC(=O)CC[C@@]43C)[C@@H]1CC[C@@H]2C(=O)CO,outcome,[2],inactive
same,outcome,[4],inactive
same,outcome,[9],inactive
same,outcome,[10],inactive
same,outcome,[8],inactive
